According to PubChem BioAssay (NCATS):
Records with an inconclusive call do not appear. Entries that show only a call come without a potency. Active and inactive are the calls of the source. The call rests on the fitted dose curve; in most records, active means well fitted inhibition curve with a large enough effect; inconclusive means small, poorly fitted or top-dose-only effect; inactive means flat fitted curve, though single readings scatter.

Molecular target: Ubiquitin carboxyl-terminal hydrolase 1 (Homo sapiens) (UniProt O94782)
Assay: Inhibitors of USP1/UAF1: Pilot qHTS (AID 504865); further: nearly all actives have a fitted effect of over 35% in size
How it was run: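 USP1/UAF1 complex (1nM) preincubated with compound 15 min at room temperature, then Ub-Rho substrate (150nM final) added. Fluorescence read kinetically at 480/540 nm, 6 reads every 60 seconds. Buffer: 50mM HEPES pH 7.8, 0.5mM EDTA, 0.1 mg/ml BSA, 1mM TCEP, 0.01% Tween-20.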
Potency means the concentration at half of the fitted maximal effect.

Sequence of Ubiquitin carboxyl-terminal hydrolase 1 (Homo sapiens) (O94782 whole entry, looked up): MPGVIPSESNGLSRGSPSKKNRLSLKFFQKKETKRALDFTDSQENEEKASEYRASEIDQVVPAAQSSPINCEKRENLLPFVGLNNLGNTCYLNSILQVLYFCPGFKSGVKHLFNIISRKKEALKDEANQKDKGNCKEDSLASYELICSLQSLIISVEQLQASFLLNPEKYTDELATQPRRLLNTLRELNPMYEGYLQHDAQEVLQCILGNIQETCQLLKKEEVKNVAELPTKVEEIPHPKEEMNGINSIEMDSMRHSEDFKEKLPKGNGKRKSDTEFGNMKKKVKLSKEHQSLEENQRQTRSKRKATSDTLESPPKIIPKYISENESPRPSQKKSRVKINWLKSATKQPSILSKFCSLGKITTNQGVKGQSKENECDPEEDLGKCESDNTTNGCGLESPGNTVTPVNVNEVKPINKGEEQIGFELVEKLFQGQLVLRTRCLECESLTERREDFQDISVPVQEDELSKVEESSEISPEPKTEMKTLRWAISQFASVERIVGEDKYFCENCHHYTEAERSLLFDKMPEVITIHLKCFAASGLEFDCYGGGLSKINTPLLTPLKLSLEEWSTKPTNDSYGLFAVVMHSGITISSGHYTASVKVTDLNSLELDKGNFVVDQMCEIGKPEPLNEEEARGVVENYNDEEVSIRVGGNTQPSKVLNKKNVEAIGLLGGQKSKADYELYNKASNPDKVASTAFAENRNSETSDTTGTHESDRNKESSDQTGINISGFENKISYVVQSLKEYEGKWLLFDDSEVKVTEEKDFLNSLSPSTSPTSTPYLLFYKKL

SMILES | Potency
CC[C@H]1OC(=O)[C@H](C)[C@@H](O[C@H]2C[C@@](C)(OC)[C@@H](O)[C@H](C)O2)[C@H](C)[C@@H](O[C@@H]2O[C@H](C)C[C@H](N(C)C)[C@H]2O)[C@](C)(O)C[C@@H](C)CN(C)[C@H](C)[C@@H](O)[C@]1(C)O | inactive
N#Cc1ccc2c(c1)N(CCCN1CCC(O)CC1)c1ccccc1S2 | inactive
CNC(=O)c1c(I)c(C(=O)NCC(=O)Nc2c(I)c(C(=O)O)c(I)c(C(=O)NCCO)c2I)c(I)c(N(C)C(C)=O)c1I | inactive
O=C1c2ccccc2CN2C(=O)c3ccccc3CN12 | inactive
O=C(O)C1=C(CSc2nnnn2CS(=O)(=O)O)CS[C@@H]2[C@H](NC(=O)[C@H](O)c3ccccc3)C(=O)N12 | inactive
Cc1ccc(S(=O)(=O)O)cc1C | inactive
NCC[C@H](O)C(=O)N[C@@H]1C[C@H](N)[C@@H](O[C@H]2O[C@H](CN)CC[C@H]2N)[C@H](O)[C@H]1O[C@H]1O[C@H](CO)[C@@H](O)[C@H](N)[C@H]1O | inactive
COC(=O)c1ccccc1O | inactive
CS(=O)(=O)c1ccc([C@@H](O)[C@@H](COC(=O)CN)NC(=O)C(Cl)Cl)cc1 | inactive
CC(C)(C)CC(C)(C)c1ccc(OCCO)cc1 | inactive
COC1=C(OC)C(=O)C(C/C=C(\C)CC/C=C(\C)CC/C=C(\C)CC/C=C(\C)CC/C=C(\C)CC/C=C(\C)CC/C=C(\C)CC/C=C(\C)CC/C=C(\C)CCC=C(C)C)=C(C)C1=O | inactive
O=C(CCCN1CCN2CCCC2C1)c1ccc(F)cc1 (configuration not stated) | inactive
CN(C)c1ccc(C(=C2C=CC(=[N+](C)C)C=C2)c2c(O)c(S(=O)(=O)[O-])cc3cc(S(=O)(=O)O)ccc23)cc1 | 56.2 µM (active)
C(=C\c1ccncc1)/c1ccccc1 | inactive
O=C(O)CCC/C=C\C[C@@H]1[C@@H](/C=C/[C@@H](O)COc2cccc(C(F)(F)F)c2)[C@H](O)C[C@@H]1O | inactive
Cc1cccc(C)c1NC(=O)NC1=CCCN1C | inactive
O=C(O)/C=C/c1ccccc1 | inactive
O=C(O)CCCC/C=C(\c1ccccc1)c1cccnc1 | inactive
O=C(O)COc1ccc(CCNS(=O)(=O)c2ccccc2)s1 | inactive
OCCCNc1ccccc1 | inactive
C=CCOc1ccc(CC(=O)O)cc1Cl | inactive

SMILES | Potency
CC(C)CCC[C@@H](C)[C@H]1CC[C@H]2[C@@H]3CC[C@@H]4C[C@H](O)CC[C@]4(C)[C@H]3CC[C@]12C | inactive
CC(C)Cc1ccc([C@@H](C)C(=O)NS(C)(=O)=O)cc1 | inactive
O=C(O[C@H]1CN2CCC1CC2)N1CCc2ccccc2[C@@H]1c1ccccc1 | inactive
CC(=O)Nc1ccc(OC(=O)c2ccccc2O)cc1 | inactive
CC(=O)Nc1c(I)c(C(=O)O)c(I)c(N(C)C(C)=O)c1I | inactive
CCc1ccc(S(=O)(=O)O)cc1 | inactive
Oc1cccc(O)c1O | inactive
COC(=O)[C@@H](N)CS | inactive
c1ccc2c(c1)Sc1ccccc1N2CCN1CCCC1 | inactive
COc1ccc(C[C@H](C)NC[C@@H](O)c2ccc(O)c(NC=O)c2)cc1 | inactive
C/C=C/C=C/C(=O)O | inactive
C=C(C)C1CC=C(C)CC1 (configuration not stated) | inactive
CC12CCC(C1)C(C)(C)C2=O (configuration not stated) | inactive
CN=C1C=CC(=C(c2ccc(N(C)C)cc2)c2ccc(N(C)C)cc2)C=C1 | 20 µM (active)
c1ccc(-n2cnnn2)cc1 | inactive
NCC(O)CC(=O)O (configuration not stated) | inactive
CCOC(=O)[C@@H](N)CS | inactive
O=C1CCC(=O)N1CO | inactive
NC(=S)NS(=O)(=O)c1ccc(N)cc1 | inactive
CC(=O)NCCCS(=O)(=O)O | inactive
CCOC(C)OCC | inactive

SMILES | Potency
Nc1nccs1 | inactive
CN1C(C(=O)Nc2ccccn2)C(=O)c2sc(Cl)cc2S1(=O)=O (configuration not stated) | inactive
CCCCCCCCCCCCCC(=O)OCC(COP(=O)([O-])OCC[N+](C)(C)C)OC(=O)CCCCCCCCCCCCC (configuration not stated) | inactive
Cc1c(C)c2c(c(C)c1OC(=O)CCC(=O)O)CC[C@@](C)(CCC[C@H](C)CCC[C@H](C)CCCC(C)C)O2 | 35.5 µM (active)
CCCCCCCCCCCCCCCCCC(=O)OC[C@@H](O)[C@H]1OC[C@H](O)[C@H]1O | inactive
CN1C(=O)C[C@@H](C(=O)N[C@@H](Cc2cnc[nH]2)C(=O)N2CCC[C@H]2C(N)=O)NC1=O | inactive
CCc1ncnc2cc(OC)c(OC)cc12 | inactive
C#C[C@]1(O)CC[C@@H]2[C@H]3CCC4=CC(=O)CC[C@H]4[C@H]3C(=C)C[C@@]21CC | inactive
Cc1ncc(C[n+]2csc(CCOP(=O)(O)OP(=O)(O)O)c2C)c(N)n1 | inactive
ClC(Cl)Cl | inactive
Cn1c(O)c(N=NC(N)=S)c2ccccc21 | inactive
O=C1N=C2SCCN2C(=O)C1Cc1ccc(Cl)cc1 (configuration not stated) | inactive
CCN(CC)CCOc1ccc2nc(N(C)C)sc2c1 | inactive
OC[C@H]1O[C@@](CO)(O[C@H]2O[C@H](CO)[C@@H](O)[C@H](O)[C@H]2O)[C@@H](O)[C@@H]1O | inactive
O=P(O)(O)OP(=O)(O)OP(=O)(O)O | inactive
CCN(CC)C(=S)S | inactive
CS(=O)(=O)OCC(O)C(O)COS(C)(=O)=O (configuration not stated) | inactive
O=C(CCCN1CCC(C(=O)c2ccc(F)cc2)CC1)c1ccc(F)cc1 | inactive
[O]=[Bi][O]C(=O)[O][Bi]=[O] | inactive
CCOc1ccc(NC(=S)Nc2ccc(OCC)cc2)cc1 | inactive
